Test results published in PubChem BioAssay (Tox21).
Calls of active or inactive are those of the source. Where a call stands in place of a potency, no number is given. The call rests on the fitted dose curve.

experiment: qHTS assay to identify small molecule agonists of the sonic hedgehog signaling (Shh) pathway (AID 1259368); conditions: NIH/3T3 Gli1-Luc reporter, luciferase, 24 h; series mostly up to 92.4 µM;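 further: NIH/3T3-derived 3T3Gli1-Luc cells carrying a stable Gli1-driven firefly luciferase reporter; nearly all actives have a fitted effect of over 15% in size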
In short: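 Read-out: firefly luciferase luminescence from a Gli1 response element reporter stably integrated in NIH/3T3-derived 3T3Gli1-Luc cells, measured 30 min at room temperature after reagent addition. Compound exposure lasted 24 hr at 37 C, 5% CO2.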

Row | Compound | Potency
1 | Cc1cc(CC(=O)O)n(C)c1C(=O)c1ccc(Cl)cc1 | inactive
2 | Cc1ccccc1C=O | inactive
3 | C[n+]1ccn(CCO)c1 | inactive
4 | CCCN(CCC)C(=O)SCC | inactive
5 | C1CCCNCC1 | inactive
6 | NCCNCCNCCN | inactive
7 | COC(=O)/C=C\C(=O)OC | inactive
8 | C=CC(=O)NCOCCCC | inactive
9 | CS(=O)(=O)c1ccc(Cl)cc1 | inactive
10 | OCC(O)CS (stereo not drawn) | inactive
11 | NC1CCCCC1N (stereo not drawn) | inactive
12 | CC(C)=CCC/C(C)=C/C=O | inactive
13 | O=C(NCC1CCCCN1)c1cc(OCC(F)(F)F)ccc1OCC(F)(F)F (stereo not drawn) | inactive
14 | CCCCCNCCCCC | inactive
15 | Cc1ccc(C)c(S(=O)(=O)O)c1 | inactive
16 | C=C(CC(=O)O)C(=O)O | inactive
17 | CCn1cc(C(=O)O)c(=O)c2cc3c(cc21)OCO3 | inactive
18 | C=C1C[C@]23C[C@@]1(O)CC[C@H]2[C@@]12C=C[C@H](O)[C@@](C)(C(=O)O1)[C@H]2[C@@H]3C(=O)O | inactive
19 | CC(=O)OCc1ccc2c(c1)OCO2 | inactive

Row | Compound | Potency
20 | CCCOC(=O)NCCCN(C)C | inactive
21 | CN1Cc2c(N)cccc2C(c2ccccc2)C1 (stereo not drawn) | inactive
22 | O=c1n(CCCN2CCN(c3cccc(Cl)c3)CC2)nc2ccccn12 | inactive
23 | Cc1ccccc1Cl | inactive
24 | NC(N)=S | inactive
25 | CC(C)(CO)CO | inactive
26 | COC(=O)OC | inactive
27 | CC1(C)C(=O)N(Cl)C(=O)N1Cl | inactive
28 | CC(C)(C)NC[C@H](O)COc1nsnc1N1CCOCC1 | inactive
29 | Cc1cccc(C)c1[N+](=O)[O-] | inactive
30 | CC(CN1c2ccccc2Sc2ccccc21)N(C)C (stereo not drawn) | inactive
31 | O=C(c1ccccc1)c1ccc(O)c(O)c1O | inactive
32 | O=C1OC(=O)c2c(Cl)c(Cl)c(Cl)c(Cl)c21 | inactive
33 | OCc1ccc(Cl)cc1Cl | inactive
34 | O=C1O[C@H]([C@H](O)CO)C(O)=C1O | inactive
35 | OCCOCCOCCOCCOCCO | inactive
36 | CCN(CC)CCNC(=O)c1ccc(N)cc1 | inactive
37 | COCN(COC)c1nc(N(COC)COC)nc(N(COC)COC)n1 | inactive
38 | CC(=O)OCCC(C)C | inactive
